This is part of a sample that, as a whole, favours compounds with a hit. Of some 83,000 tested, about 20% had one in any assay.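 Cells were grown in 96-well plates and exposed to the test compound at a single concentration for 48 hours; results are reported as percent growth, with values below 10 considered active.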 Activity calls are given as the source filed them.
What follows are compounds tested on OVCAR-5 ovarian (assay: NCI-60 one-dose screen, 48 h (100 = growth as untreated, 0 = no growth, -100 = all killed)). Conditions: 10 µM unless noted.

**Q.** With `CCNC(=O)OCCc1c2ccccc2nc2ccccc12` as the compound, how does the growth read?
**A.** Its growth is 111% (inactive).

**Q.** `CCCCn1cnc2c(=O)[nH]cnc21` was tested. Which growth did it give?
**A.** The growth was 98.7% (inactive).

**Q.** With `Cc1cc(CC(=O)NCCO)n(CCO)c(=O)c1` as the compound, how does the growth read?
**A.** Its growth is 106% (inactive).

**Q.** Which growth does the source give for `CCCCCCCCCCC(=O)CCCCCCCCCC` here?
**A.** Its growth is 103% (inactive).

**Q.** `NC(=S)c1c(N)n(C2OC(CO)C(O)C2O)c2ncnc(N)c12` (configuration not stated) was tested. Which growth did it give?
**A.** Its growth is 3.64% (active).

**Q.** With `NC(=S)N/N=C/c1ccc(OC(=O)COc2ccccc2)cn1` as the compound, how does the growth read?
**A.** Its growth is 120% (inactive).

**Q.** Which growth does the source give for `CCOC(=O)CNC(=O)Sc1ccc(C(C)(C)C)cc1` here?
**A.** The growth was 123% (inactive).

**Q.** How did the growth turn out when `c1ccc(Nc2ccccn2)nc1` was run?
**A.** The growth was 102% (inactive).

**Q.** How did the growth turn out when `C[n+]1c(/C=C\C=C\N2CCCCC2)sc2ccccc21` was run?
**A.** The growth was 18.2% (inactive).

**Q.** How did the growth turn out when `CCC(=O)C1C(=O)c2ccccc2C1=O` was run?
**A.** Its growth is 103% (inactive).

**Q.** With `Cc1cc(NC(=O)c2ccccc2)c(Cl)cc1N` as the compound, how does the growth read?
**A.** Its growth is 103% (inactive).

**Q.** For `O=C1C=C[C@H](O)[C@@]2(CO)O[C@@H]12`, which growth is on record?
**A.** The growth was 126% (inactive).

**Q.** Which growth does the source give for `Oc1cc(O)c2c(c1)O[C@H](c1ccc(O)c(O)c1)[C@@H](O)C2` here?
**A.** Its growth is 100% (inactive).

**Q.** `C(=C\c1ccncc1)/c1ccncc1` was tested. Which growth did it give?
**A.** The growth was 114% (inactive).

**Q.** For `CCOC(=O)c1cc(C)[nH]c(=O)c1C#N`, which growth is on record?
**A.** The growth was 105% (inactive).

**Q.** For `NC(CCl)=NCC12CC3CC(CC(C3)C1)C2`, which growth is on record?
**A.** The growth was 7.23% (active).

**Q.** `COC1=C(OC)C(=O)C(SC/C=C(\C)CCCC(C)CCCC(C)CCCC(C)C)=CC1=O` (configuration not stated) was tested. Which growth did it give?
**A.** Its growth is 25.7% (inactive).

**Q.** For `COc1ccc(Br)c2c1C(=O)CC2`, which growth is on record?
**A.** The growth was 97.8% (inactive).

**Q.** For `N#C/C(=C\c1ccc(C#N)cc1)C(=O)c1ccccc1`, which growth is on record?
**A.** The growth was 104% (inactive).

**Q.** `CN1CCCN(C(c2ccccc2)c2ccc(Cl)cc2)CC1` (configuration not stated) was tested. Which growth did it give?
**A.** Its growth is 98.8% (inactive).

Each compound was assayed on OVCAR-4 ovarian in the same assay as above. Conditions: 10 µM unless noted.

**Q.** With `CCOC(=O)/C(C#N)=C\c1c[nH]c2ccccc12` as the compound, how does the growth read?
**A.** The growth was 86.8% (inactive).

**Q.** Which growth does the source give for `CC(=O)N(C)N=Nc1ccc(C)cc1` here?
**A.** Its growth is 102% (inactive).

**Q.** `COc1cc(C(=O)N2CCN(c3ccccc3)CC2)c2ccccc2n1` was tested. Which growth did it give?
**A.** Its growth is 57.5% (inactive).

**Q.** With `CCOC(=O)c1ccc(NC(=O)Nc2nccs2)cc1` as the compound, how does the growth read?
**A.** The growth was 16.7% (inactive).

**Q.** With `O=c1n(CC2CO2)c(=O)n(CC2CO2)n1CC1CO1` (configuration not stated) as the compound, how does the growth read?
**A.** Its growth is 85.2% (inactive).

**Q.** Which growth does the source give for `CCCCCCCCCCCCSC1=C(Cl)C(=O)C(OC)=C(OC)C1=O` here?
**A.** The growth was 38.8% (inactive).

**Q.** How did the growth turn out when `Cc1ccc(N2C(=O)c3cccc4c(N)c(S(=O)(=O)O)cc(c34)C2=O)cc1` was run?
**A.** Its growth is 117% (inactive).

**Q.** Which growth does the source give for `Oc1cccnc1CN1CCCC1` here?
**A.** The growth was 108% (inactive).

**Q.** `O=C1C=C(c2ccccc2)C(O)(c2ccccc2)C1` (configuration not stated) was tested. Which growth did it give?
**A.** Its growth is 95.7% (inactive).

**Q.** `Cc1cc(C)cc(OCC(=O)O)c1` was tested. Which growth did it give?
**A.** Its growth is 113% (inactive).

**Q.** For `Cc1cccc(C)c1NC(=S)/N=C\c1c(O)[nH]c(=O)[nH]c1=O`, which growth is on record?
**A.** The growth was 104% (inactive).

**Q.** Which growth does the source give for `NNC(=O)N/N=C1\C(=O)N(c2nccs2)C(=O)C(=O)C1c1nc2ccccc2s1` (configuration not stated) here?
**A.** The growth was 105% (inactive).

**Q.** Which growth does the source give for `O=[N+]([O-])c1c(O)c(CNCCCO)cc(CNCCCO)c1O` here?
**A.** Its growth is 105% (inactive).

**Q.** Which growth does the source give for `O=C1Nc2ccccc2/C1=C\c1ccccc1O` here?
**A.** Its growth is 80.9% (inactive).

**Q.** For `CN(C)c1ccc2c(N(C)C)cc(N(C)C)nc2c1`, which growth is on record?
**A.** Its growth is 72.1% (inactive).

**Q.** For `Cc1cccc(-[n+]2noc(N)n2)c1`, which growth is on record?
**A.** Its growth is 84% (inactive).

**Q.** How did the growth turn out when `O=S(Cc1ccccc1)/C(=C/NC(=S)Nc1cc(Cl)ccc1Cl)c1ccccc1` (configuration not stated) was run?
**A.** Its growth is 105% (inactive).

**Q.** `CCNC(=O)OCCc1c2ccccc2nc2ccccc12` was tested. Which growth did it give?
**A.** Its growth is 98.1% (inactive).

**Q.** With `CCCCn1cnc2c(=O)[nH]cnc21` as the compound, how does the growth read?
**A.** The growth was 113% (inactive).

**Q.** For `Cc1cc(CC(=O)NCCO)n(CCO)c(=O)c1`, which growth is on record?
**A.** Its growth is 108% (inactive).

**Q.** `CCCCCCCCCCC(=O)CCCCCCCCCC` was tested. Which growth did it give?
**A.** The growth was 103% (inactive).

**Q.** How did the growth turn out when `NC(=S)c1c(N)n(C2OC(CO)C(O)C2O)c2ncnc(N)c12` (configuration not stated) was run?
**A.** Its growth is 14.5% (inactive).

**Q.** `NC(=S)N/N=C/c1ccc(OC(=O)COc2ccccc2)cn1` was tested. Which growth did it give?
**A.** The growth was 69.1% (inactive).

**Q.** With `CCOC(=O)CNC(=O)Sc1ccc(C(C)(C)C)cc1` as the compound, how does the growth read?
**A.** The growth was 89.7% (inactive).

**Q.** How did the growth turn out when `c1ccc(Nc2ccccn2)nc1` was run?
**A.** The growth was 100% (inactive).

**Q.** For `C[n+]1c(/C=C\C=C\N2CCCCC2)sc2ccccc21`, which growth is on record?
**A.** The growth was 16.4% (inactive).

**Q.** With `CCC(=O)C1C(=O)c2ccccc2C1=O` as the compound, how does the growth read?
**A.** The growth was 102% (inactive).

**Q.** Which growth does the source give for `Cc1cc(NC(=O)c2ccccc2)c(Cl)cc1N` here?
**A.** Its growth is 97.5% (inactive).

**Q.** With `O=C1C=C[C@H](O)[C@@]2(CO)O[C@@H]12` as the compound, how does the growth read?
**A.** The growth was 90% (inactive).

**Q.** `C(=C\c1ccncc1)/c1ccncc1` was tested. Which growth did it give?
**A.** Its growth is 92.4% (inactive).

**Q.** `CCOC(=O)c1cc(C)[nH]c(=O)c1C#N` was tested. Which growth did it give?
**A.** The growth was 107% (inactive).

**Q.** For `NC(CCl)=NCC12CC3CC(CC(C3)C1)C2`, which growth is on record?
**A.** Its growth is 11.3% (inactive).

From PubChem BioAssay (NCI)
